# The list is not random: actives were taken first. Their share in the collection is about 10%.
# LMNA splice mod – modulators of lamin A splicing; HeLa LMNA splicing GFP/RFP minigene ratio, 48 h; Potency, µM (titrated, usually from 46.1 µM), without a hit: at the highest dose ratio change, negative = inhibition, actives largely listed as inhibitors; actives 0.01% (n = 200,000); AID 1487; active means well fitted inhibition curve with a large enough effect in the signal ratio, with a control signal flat, not every such curve was filed as active; inconclusive means small, poorly fitted or top-dose-only effect, or effect the other way, or a change in a side signal; the % refers to the signal ratio; further: potency means the concentration at half of the fitted maximal effect
#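 S3 HeLa cells stably expressing lamin A-EGFP splicing minigene plus DsRed2, 600 cells/well, 48 h compound exposure at 37C. Laser-scanning cytometry; analysed as GFP (500-530 nm)/RFP (575-640 nm) total intensity ratio; 0.5% DMSO vehicle.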
# HPGD block – blocks human HPGD enzyme activity. purified HPGD, NADH fluorescence kinetic, PGE2 substrate. Potency, µM, without a hit: at the top dose activity change, negative = inhibition, usual class: inhibitors. actives 4.3% (n = 150,000). AID 894; further: potency means the concentration at half of the fitted maximal effect
# Target sequence (P15428 whole entry, looked up): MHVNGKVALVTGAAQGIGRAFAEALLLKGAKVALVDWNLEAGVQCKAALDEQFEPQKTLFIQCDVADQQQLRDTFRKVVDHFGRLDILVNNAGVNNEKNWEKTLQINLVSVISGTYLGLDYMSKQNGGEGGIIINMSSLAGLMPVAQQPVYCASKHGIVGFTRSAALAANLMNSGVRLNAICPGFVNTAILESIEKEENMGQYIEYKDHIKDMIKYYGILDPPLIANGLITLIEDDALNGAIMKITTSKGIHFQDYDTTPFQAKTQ
#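 NADH formation kinetics: reaction with 30 uM PGE2 and 1 mM NAD+ (final), 20 nM enzyme, Tris-HCl pH 8 with Tween 20, after 15 min compound preincubation at room temperature. Fluorescence change, last versus first of five reads.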
# PNC assembly inh – perinucleolar compartment assembly inhibition; PC3M PTB-GFP, PNC prevalence imaging, 16 h; active compounds read low; activity change (PNC), negative = inhibition, % at 10 µM; actives 3.1% (n = 140,000);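 active means readout at or below -70, meaning at least 70% loss of cells showing the perinucleolar compartment, a nuclear body marking cancer cells; inconclusive means readout between -30 and a set limit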;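 further: plate controls were DMSO wells for no effect and camptothecin positive control wells for full effect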
#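 Compounds are pinned in duplicate onto adhered PC3M cells stably expressing GFP-tagged PTB and incubated 16 h at 37 C. Cells are then fixed, nuclei stained with Hoechst, and PNC-positive cells counted.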
# ALOX12 inhib – inhibitors of human 12-lipoxygenase (ALOX12). P18054. purified 12-hLO, xylenol orange hydroperoxide absorbance. AID 1452. Potency, µM (doses to about 57.1 µM), inactives show at the top dose activity change, negative = inhibition, actives largely listed as inhibitors. actives 0.12% (n = 150,000); active means well fitted inhibition curve with a large enough effect; inconclusive means small, poorly fitted or top-dose-only effect; further: potency means the concentration at half of the fitted maximal effect; nearly all actives have a fitted effect of over 55% in size
#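 Hydroperoxide output read as Fe(III)-xylenol orange absorbance, 573-to-405 nm ratio, after 30 min reaction with 40 uM arachidonic acid. Enzyme: 150 nM purified human 12hLO, 15 min compound preincubation; 25 mM Hepes pH 7.0, room temperature.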
# ALDH1A1 block – blocks purified human ALDH1A1 activity | P00352 | Purified ALDH1A1, NADH fluorescence, propionaldehyde substrate | Potency, µM (top dose mostly 75.3 µM), inactives show at the highest dose activity, negative = inhibition, most hits filed as inhibitors | actives 7.3% (n = 220,000);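 further: potency means the concentration at half of the fitted maximal effect; plate controls were no enzyme wells and a reference inhibitor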
# The depositor's hits bear a star; ? = inconclusive; · = not tested or not shown; [ ] = another dose, or the depositor's remark. Unless noted, the call rests on the fitted dose curve; in most records, active means well fitted inhibition curve with a large enough effect (not every such curve was filed as active); inconclusive means small, poorly fitted or top-dose-only effect, or another doubt; inactive means no such curve, though single readings can be large or run the other way. Unless noted, on the % scale 0 is the no-effect control and ±100 the full control effect.
SMILES,LMNA splice mod,HPGD block,PNC assembly inh,ALOX12 inhib,ALDH1A1 block
O=C(O/N=C\c1ccc(N2CCCCC2)c([N+](=O)[O-])c1)c1ccc(Cl)cc1Cl,18%,-6%,52,6%,?
O=C(NCC1CCCO1)C1CCC(=O)N1CCc1ccccc1 (configuration not stated),14%[0.0737 µM],-11%,-102*,0%,-6%
CCc1cc2c(=O)n(Cc3ccco3)c(SCC(=O)NC3CCS(=O)(=O)C3)nc2s1 (configuration not stated),9%[46 µM],·,·,·,10µM*
O=C(O)CCCCn1cnc2c(=S)nc[nH]c21,·,-14%,·,0%[11.4 µM],-13%[13.5 µM]
COC1(c2ccccc2)NC(=S)NN=C1c1ccccc1 (configuration not stated),-6%,-7%,30,-11%,0.89µM*
CC(C)=CC1C=C(C)C(C)C2C(=O)NNC(=O)C12 (configuration not stated),6%,-9%,-16,14%,3.5µM*
COCCCn1c(SCC(=O)Nc2sc3c(c2C#N)CCCC3)nnc1-c1ccncc1,-9%,?,0,-18%,20µM*
COc1ccc(-c2cc(C(=O)NNC3=NCCC3)c3c(C)nn(-c4ccccc4)c3n2)cc1,-15%[46 µM],·,·,·,6%
Cc1ccc(S(=O)(=O)Cc2nc(-c3ccc(C(=O)NCc4ccccc4)cc3)oc2C)cc1,2%[46 µM],·,·,·,·
Cc1cc(C(=O)COc2ccccc2C(N)=O)c(C)n1C1CC1,-14%[46 µM],·,·,·,?
CCOC(=O)c1ccc(Cl)c(NC(=O)c2cccnc2)c1,·,·,·,·,11µM*
Nn1cc(-c2ccccc2)nc1SCC(=O)Nc1ccc2c(c1)OCO2,-5%,-17%,?,-5%,1.4µM*
N#C/C(=C\c1ccc(O)cc1)C(=O)NCC1CCCO1 (configuration not stated),18%[46 µM],·,·,·,·
CC1=C(C#N)C2(O)C(=O)c3ccccc3C2(O)N1 (configuration not stated),4%[46 µM],·,·,·,?
CC1CCc2c(sc3nc(CSc4ncn[nH]4)[nH]c(=O)c23)C1 (configuration not stated),-22%,·,-19,0%,?
O=C(NC(=S)Nc1ccc(S(=O)(=O)N2CCCCCC2)cc1)c1cccs1,-6%,-15%,?,2%,13µM*
Cc1nn(-c2ccccc2Cl)c(Cl)c1/C=N/Nc1nc2ccccc2s1,?,?,-83*,0%,6%
COc1cc(OC)cc(C(=O)Nc2cccnc2)c1,25%[46 µM],·,·,·,-2%
CN(C)/C=C/c1onc(-c2c(F)cccc2Cl)c1C#N,-16%[46 µM],·,·,·,3.5µM*
Cc1onc(C(=O)Nc2sc3c(c2C#N)CCCC3)c1[N+](=O)[O-],-11%[46 µM],·,·,·,7.1µM*
CCOC(=O)N1CCN(C(=O)c2cc3c(=O)[nH]c4ccccc4c3s2)CC1,-9%,-20%,-119*,-7%,?
O=C(N=c1ccn(-c2nc3ccccc3nc2NS(=O)(=O)c2ccc(Cl)cc2)cc1)c1ccccc1Cl,·,·,·,·,0.63µM*
COc1cccc(CNc2ncn[nH]2)c1OCc1ccc(F)cc1,·,·,·,·,28µM*
N=C1C(c2ccccc2)=C(O)C2CCc3ccccc3N12 (configuration not stated),-3%,16µM*,-7,-2%,8%
COc1cccc(Oc2ccc(N/C=C/C(=O)C(C)(C)C)cc2)c1,-5%,-26%,31,2%,10µM*
SMILES,LMNA splice mod,HPGD block,PNC assembly inh,ALOX12 inhib,ALDH1A1 block
O=c1c(CCc2ccccc2)nc2cnc(N3CCOCC3)nc2n1C[C@H]1CCCO1,·,?,·,5%,?
O=C(c1cc(NC(=O)C23CC4CC(CC(C4)C2)C3)cc(NC(=O)C23CC4CC(CC(C4)C2)C3)c1)N1CCCCC1,?,-14%,-97*,7%,5%
CS(=O)(=O)N1CCc2cc(S(=O)(=O)NCc3ccccc3Cl)ccc21,2%[46 µM],·,·,·,·
c1csc(-c2nnsc2-c2nc3ccccc3[nH]2)c1,?,?,?,-15%,10µM*
O=c1c2ccccc2nc(/C=C/c2ccc([N+](=O)[O-])o2)n1CCCO,?,-16%,-89*,-3%,?
CCN(Cc1ccccc1)C(=O)CCc1nc(-c2ccc(C)cc2)no1,?,?,-4,-22%,?

# Screening data as filed in PubChem.
